The whole screen tested about 300,000 compounds, of which about 5,400 (1.8%) were called active. Entries that show only a call come without a potency. Another 28% or so got no clear call; they are omitted. Calls come from the whole dose curve; tested in HEK293 cells. This excerpt belongs to a sample that is enriched for actives.
Potency is the fitted concentration of half-maximal effect.

The assay can be described thus: qHTS for inhibitors of binding or entry into cells for Marburg Virus. The following applies: Marburg virus pseudotyped entry inhibition, cell reporter; series mostly up to 37.8 µM. For orientation: qHTS replaces the single test concentration by a dilution series.
For `O=C(c1cccc(S(=O)(=O)N2CCOCC2)c1)N1CCOCC1`, the Potency result is “inactive”.

Consider `CCOc1ccc(C(=O)NCC(=O)N2CCCCCCC2)cc1OCC`, for which the Potency entry is “inactive”.

For the compound `N=c1c2c(-c3ccccc3)c(-c3ccccc3)n(Cc3ccccc3)c2ncn1CCCO`, the Potency was 5.8 µM (active).

In the case of `Cc1nc2cc3c(cc2s1)OCO3`, the Potency result is “inactive”.

Regarding `CCOC(=O)c1ccc(N2C(=O)c3n[nH]c(C)c3C2c2ccc(O)c(OC)c2)cc1` (stereo not given), the Potency result was “inactive”.

Take `CCOc1ccc(-n2c(SCC(=O)Nc3cc(C(=O)O)ccc3Cl)nc3ccccc3c2=O)cc1`: the Potency entry is “inactive”.

As for `CC1CCCN(CCOCCOc2ccccc2-c2ccccc2)C1` (stereo not given), the Potency is 11.2 µM (active).

For `O=c1c2ccccc2ncn1CCc1ccncc1`, the Potency entry was “inactive”.

As to `N#Cc1cc([N+](=O)[O-])ccc1NC(=O)COC(=O)c1cnccn1`, the Potency entry is “inactive”.

For `O=C1COc2ccc(C(=O)COC(=O)CCOc3ccccc3)cc2N1`, the Potency entry is “inactive”.

Regarding `Cc1ccc(C)c(NS(=O)(=O)c2ccc(OCC(=O)NCc3cccnc3)cc2)c1`, the Potency entry is “inactive”.

`COc1ccc(CCNC(=O)C(Sc2ccccn2)c2ccccc2)cc1OC` (stereo not given): the Potency entry was “inactive”.

For `O=C(NNc1nc(N2CCCC2)nc(N2CCCC2)n1)c1ccccc1`, the Potency entry is “inactive”.

Regarding `COc1ccc(/C=N/NC(=O)c2ccc3c(c2)OCCO3)c(OC)c1`, the Potency entry was “inactive”.

Consider `CN1CCN(c2cc(N3CCNCC3)ccc2[N+](=O)[O-])CC1`, for which the Potency was 5.01 µM (active).

As for `COc1ccc(C(=O)Nc2ccnn2C2CCN(Cc3ccncc3)CC2)cc1`, the Potency entry was “inactive”.

As to `N#CCCN(C(=O)COC(=O)c1ccc2c(c1)OCCO2)c1ccccc1`, the Potency result is “inactive”.

In the case of `CCOc1ccc(-n2c(O)c(/C=N/Nc3nnc(C)c(=O)[nH]3)c3ccccc3c2=O)cc1`, the Potency result is “inactive”.

Regarding `Cc1cccc(C=CC(=O)c2ccc(Cl)cc2)c1`, the Potency entry was “inactive”.

On to `Cc1nn2c(c1-c1ccccc1)N=C(c1ccco1)CC2c1ccccc1` (stereo not given), for which the Potency was 0.517 µM (active).

On to `COc1ccc(C(=O)O)cc1S(=O)(=O)NC1CCN(Cc2ccccc2)CC1`, for which the Potency entry was “inactive”.

With `O=C(O)CCCc1ccccc1`, the Potency entry was “inactive”.

In the case of `COc1ccccc1C(=O)NCCC(=O)NCC(c1ccco1)N1CCCCC1` (stereo not given), the Potency entry is “inactive”.

Regarding `O=C(NCCc1ccccc1)c1c[nH]c2ccc(F)cc2c1=O`, the Potency entry was “inactive”.

For the compound `COCCNCCOCCOc1cccc(OC)c1`, the Potency entry was “inactive”.

Turning to `O=C(COC(=O)c1cccs1)Nc1ccccc1Cl`, the Potency result is “inactive”.

On to `COc1ccc2c(c1)c(=Cc1ccc(N(C)C)cc1)c1cc(-c3ccccc3)[n+](C)n12`, for which the Potency is 4.47 µM (active).

Regarding `O=C(CCCCCNC(=O)c1ccccc1)N/N=C/c1ccccc1`, the Potency result was “inactive”.

Take `COCCOC(=O)C1=C(C)NC(=O)CC1c1cc2c(cc1Br)OCO2` (stereo not given): the Potency entry was “inactive”.

`O=C(CC(=O)Nc1ccc(Cl)c(Cl)c1)N/N=C/c1ccc(O)cc1`: the Potency result is “inactive”.

For `CN(C)C(=O)CCc1ccc2c3c([nH]c2c1)[C@]1(CCC2CCCC2)[C@@H](C(=O)N2CCOCC2)C[C@H](CC(=O)NCc2ccco2)C(=O)N1CC3`, the Potency result is “inactive”.

For the compound `COc1ccc2[nH]c(=O)c(CN(Cc3cccnc3)S(=O)(=O)c3ccccc3F)cc2c1`, the Potency is 2.82 µM (active).

As to `O=C(C1C=CC(C(=O)N2CCOCC2)S1)N1CCOCC1` (stereo not given), the Potency result was “inactive”.

On to `CC(NCc1nc2ccccc2n1C)C12CC3CC(CC(C3)C1)C2` (stereo not given), for which the Potency is 11.2 µM (active).

For the compound `O=[N+]([O-])c1ccc(NS(=O)(=O)c2ccccc2)c(Cl)c1`, the Potency was 11.2 µM (active).

As for `COc1ccc(CC(=O)Nc2nc(-c3ccc(F)c(F)c3)cs2)cc1OC`, the Potency was 10 µM (active).

Consider `CCOCCCN1C(=O)C2C(C(=O)Nc3ccc(OCC)cc3)C3C=CC2(O3)C1C(=O)NC1CCCCC1` (stereo not given), for which the Potency result is “inactive”.

Consider `C=CCn1c(C)cc(C2=NNC(=NCC)SC2)c1C`, for which the Potency is 1.16 µM (active).

In the case of `CCN(CC)CCCC(C)n1c2nc(=O)[nH]c(=O)c-2nc2cc(Cl)ccc21` (stereo not given), the Potency was 5.62 µM (active).

On to `C[C@]12CC[C@H](O)CC1=CCC1C2CC[C@@]2(C)C1CC[C@@H]2NC(=O)CCC(=O)O` (stereo not given in full), for which the Potency entry is “inactive”.

`Cc1cc(=O)oc2c(C)c(OC(C)C(=O)NC3CCN(Cc4ccccc4)CC3)ccc12` (stereo not given): the Potency result is “inactive”.

For the compound `CC(NCc1ccccc1OC1CCCC1)c1ccccc1` (stereo not given), the Potency was 7.94 µM (active).

`COc1ccc(S(=O)(=O)N2CCC(C(=O)NCc3ccco3)CC2)cc1C`: the Potency result was “inactive”.

For `S=c1[nH]nc(-c2cccnc2)n1/N=C/C(Cl)=C\c1ccccc1`, the Potency entry was “inactive”.

In the case of `CC(C)CC(=O)Nc1ccc(Cc2ccncc2)cc1`, the Potency entry was “inactive”.

Take `CC(C)(C)C(=O)Cn1c(NCCO)nc2ccccc21`: the Potency result was “inactive”.

On to `O=C(/C=C/c1ccccc1)c1ccccc1O`, for which the Potency result is “inactive”.

Take `COc1ccc(NS(=O)(=O)c2ccc(N3CCOCC3)c(NC(=O)c3ccccc3Br)c2)cc1`: the Potency is 2.51 µM (active).

On to `Cc1cc(C)c(S(=O)(=O)N2CCCC2CNC(=O)c2ccc3c(c2)OCO3)c(C)c1` (stereo not given), for which the Potency entry was “inactive”.

As to `c1cnc(NC2C3CC4CC(C3)CC2C4)nc1` (stereo not given), the Potency entry was “inactive”.

Consider `COc1cccc(CNC(=O)CCC2CCCN(C(=O)c3ccc(F)c(Cl)c3)C2)c1` (stereo not given), for which the Potency result was “inactive”.

Consider `Cc1cccc(C(=O)N[C@H](C(=O)NCc2cccs2)C(C)C)c1`, for which the Potency entry was “inactive”.

Take `COc1cc(/C=N\Nc2nc(-c3cccs3)c(NC(C)=O)s2)ccc1O`: the Potency result is “inactive”.

`Cc1c(NC(=O)Nc2cccc([N+](=O)[O-])c2)c(=O)n(-c2ccccc2)n1C`: the Potency entry is “inactive”.

As to `Nc1cc(=O)n(Cc2ccccc2)c(=O)n1Cc1ccccc1`, the Potency result is “inactive”.

As to `O=C(CN(CC1CCCO1)C(=O)CNS(=O)(=O)c1ccc(Cl)cc1)NCc1ccccc1` (stereo not given), the Potency result is “inactive”.

On to `Cc1nc2ccc(N)nc2nc1C`, for which the Potency result is “inactive”.

For `Cc1ccc(-n2c(-c3ccc([N+](=O)[O-])cc3)nc3ccccc3c2=O)cc1`, the Potency result is “inactive”.

With `CCC(=O)N(Cc1cc2cc(OC)ccc2[nH]c1=O)c1ccccc1C`, the Potency result is “inactive”.

On to `COc1cc2[nH]c(=S)n(Cc3ccc(C)o3)c(=O)c2cc1OC`, for which the Potency entry is “inactive”.

Consider `CC1=NNC(=O)C1CCC(=O)N/N=C(\C)c1ccc(Cl)cc1` (stereo not given), for which the Potency result is “inactive”.

Consider `CCc1ccc(N(C(=O)c2csnn2)C(C(=O)NC2CCCCC2)c2cccnc2)cc1` (stereo not given), for which the Potency result is “inactive”.

For `FC(F)(F)Oc1ccc(NC(=S)NCc2ccccc2)cc1`, the Potency is 11.2 µM (active).

On to `O=C(c1ccccc1F)N1CCC(c2nc3c(nnn3Cc3cccc(F)c3)c(=O)[nH]2)CC1`, for which the Potency result is “inactive”.

As for `COc1ccc(NS(=O)(=O)c2ccc(C)c(C(=O)NCC(c3cccs3)N3CCOCC3)c2)cc1` (stereo not given), the Potency result is “inactive”.

`COc1ccc(-n2cc(CN(C)Cc3n[nH]c(=O)[nH]3)c(-c3cccc(F)c3)n2)cc1`: the Potency entry is “inactive”.

As to `Cc1cc(-c2n[nH]c(=S)n2/N=C/C(Br)=C/c2ccccc2)n[nH]1`, the Potency is 10 µM (active).

Consider `C(=N/Nc1cc(N2CCOCC2)nc(N2CCOCC2)n1)/c1ccccc1`, for which the Potency was 2.51 µM (active).

`CC(=O)Nc1ccc(S(=O)(=O)NNC(=O)CCc2ccccc2)cc1`: the Potency entry was “inactive”.

As for `Cc1cc(NC(=O)C(C)SCC(=O)Nc2ccccc2N2CCCCC2)no1` (stereo not given), the Potency entry is “inactive”.

Regarding `COc1ccc(C(=O)Nc2ccccc2C(=O)N/N=C/c2ccccc2OC)cc1`, the Potency entry is “inactive”.

Turning to `Fc1ccc2[nH]c3c(N4CCN(Cc5ccc6c(c5)OCO6)CC4)ncnc3c2c1`, the Potency was 8.91 µM (active).

With `CC1CCN(C(=O)/C(=C\c2ccccc2)NC(=O)c2ccccc2)CC1`, the Potency entry was “inactive”.

Consider `COc1cccc(/C(C)=N/Nc2ncc(Cl)cc2Cl)c1`, for which the Potency result was “inactive”.

For the compound `O=C(c1ccc(S(=O)(=O)N2CCCC2)cc1)N1CCN(c2ccccc2F)CC1`, the Potency result was “inactive”.

For the compound `CCCC(=O)Nc1ccccc1N1CCN(C(=O)c2ccccc2)CC1`, the Potency result is “inactive”.

With `COc1ccc2[nH]c3c(c2c1)CCN(C(=O)CCC1CCCC1)C3c1ccc(F)cc1` (stereo not given), the Potency is 0.631 µM (active).

Regarding `COc1ccc(-n2cc(CNC3CCOCC3)c(-c3cccc(F)c3)n2)cc1`, the Potency was 11.2 µM (active).

As for `Oc1ccc2ccccc2c1C=Nc1ccccc1`, the Potency result was “inactive”.

Take `Cc1ccc(S(=O)(=O)N2CCCC(C(=O)N3CCN(C)CC3)C2)cc1` (stereo not given): the Potency entry was “inactive”.

Take `CC(=O)OC1CCC2C3CCC4=C(CC(F)C(=O)C4)C3CCC12C` (stereo not given): the Potency entry is “inactive”.

As to `O=C(O)[C@@H]1CCCN1c1ncnc2sc3c(c12)CCC3`, the Potency entry was “inactive”.

As for `CCOc1cc(/C=N/NC(=O)OC)ccc1OCCSc1ccc(Cl)cc1`, the Potency entry was “inactive”.

`CC(=O)Nc1ccc(Nc2ncnc3c2nnn3Cc2ccccc2Cl)cc1`: the Potency result was “inactive”.

As to `Cc1cc(C)c2cc(CN(Cc3nnnn3Cc3ccc(F)cc3)C3CCCC3)c(=O)[nH]c2c1`, the Potency entry is “inactive”.

As to `COc1ccccc1CN1CCNC(=O)C1CC(=O)N(C)CC1CCOCC1` (stereo not given), the Potency result is “inactive”.

Take `COc1ccc(C(=O)NC2CC2)cc1OC1CCN(Cc2cnn(C)c2)CC1`: the Potency result is “inactive”.

`C#CC(C)(CC)NC(=O)Cn1nnc(-c2ccc(OCc3c(F)cccc3Cl)cc2)n1` (stereo not given): the Potency result is “inactive”.

`CC(C)Oc1ccc(S(=O)(=O)N2CCOCC2)cc1NC(=O)C1CSC2(C)CCC(=O)N12` (stereo not given): the Potency entry is “inactive”.

As to `Cc1nnc(SCC(=O)NCc2ccccc2)s1`, the Potency result is “inactive”.

For `Cc1cc(OCC(=O)NCC(O)c2ccccc2)c2c(C)c(C)c(=O)oc2c1` (stereo not given), the Potency result was “inactive”.

On to `Cc1ccccc1-n1cc(CNC(=O)C2CCC(=O)N(C3CC3)C2)cn1` (stereo not given), for which the Potency result is “inactive”.

Regarding `COc1ccc(CCNC(=O)c2c(C)nn(-c3ccccc3)c2Cl)cc1`, the Potency result was “inactive”.

Regarding `CCCCC(=O)NC(c1ccc(OC)c(OC)c1)c1ccc2cccnc2c1O` (stereo not given), the Potency is 3.16 µM (active).

Regarding `C=CCNc1ncnc2ccc(Br)cc12`, the Potency result was “inactive”.

With `CN1C(CC(=O)Nc2ccc(Br)cc2)c2ccccc2CC1(C)C` (stereo not given), the Potency was 11.2 µM (active).

In the case of `Cc1ccc2cc(CN(c3ccc(C)c(C)c3)S(C)(=O)=O)c(=O)[nH]c2c1`, the Potency was 10 µM (active).

In the case of `COc1ccc(S(=O)(=O)N2CCN(CC(=O)N3c4ccccc4CC3C)CC2)cc1OC` (stereo not given), the Potency result was “inactive”.

As to `COc1ccc(C(C(=O)NCC2CCCO2)N(C(=O)Cn2nnc3ccccc32)c2ccc(NC(C)=O)cc2)cc1OC` (stereo not given), the Potency result was “inactive”.

For the compound `COc1ccc(CCNC(=O)CCCn2c(=O)c3ccccc3n(Cc3ccc(F)cc3Cl)c2=O)cc1OC`, the Potency result was “inactive”.

(Values after PubChem BioAssay AID540276 (National Center for Advancing Translational Sciences (NCATS), 2011).)
